According to the supplement of paper PMC3545927:
This is one part of the list. No count for the full screen is at hand.

B1: HC1997 (peptide)
chain: CASVCCSMSYAGNASASA
B2: HC2423 (peptide)
chain: CAAREVPCHRAGNASASA
B3: HC363 (peptide)
chain: CAPGAKQNVQAGNASASA
B4: HC569 (peptide)
chain: CASCGGVVLVAGNASASA
B5: FS-326 (peptide)
chain: CAFLSRRRRAAGNASASA
B6: FS-798 (peptide)
chain: CAHRSVRRRAAGNASASA
B7: HC1138 (peptide)
chain: CAQLLRRLHQAGNASASA
B8: FS-1613 (peptide)
chain: CASLLRERRAAGNASASA
B9: FS-1475 (peptide)
chain: CAQLLRRRRAAGNASASA
B10: FS-582 (peptide)
chain: CACLSRRRRAAGNASASA
B11: HC2214 (peptide)
chain: CAEVVTSKWVAGNASASA
B12: HC280 (peptide)
chain: CAWVAMTPTVAGNASASA
B13: HC50 (peptide)
chain: CATTPRSGSWAGNASASA
B14: HC612 (peptide)
chain: CAQASLLKVPAGNASASA
B15: HC673 (peptide)
chain: CALLAPITAYAGNASASA
B16: FS-1076 (peptide)
chain: CARVQRLRRGAGNASASA
B17: FS-538 (peptide)
chain: CAHPQRKRRGAGNASASA
B18: FS-1406 (peptide)
chain: CARSERNRRGAGNASASA
B19: FS-2237 (peptide)
chain: CARSERSVILAGNASASA
B20: FS-931 (peptide)
chain: CAGYFRIRRGAGNASASA
B21: FS-1122 (peptide)
chain: CAEVARLRRGAGNASASA
B22: HC1399 (peptide)
chain: CALQVLDSHYAGNASASA
B23: HC1416 (peptide)
chain: CALTPPHSAKAGNASASA
B24: HC2539 (peptide)
chain: CASTPCSPHLAGNASASA
B25: HC741 (peptide)
chain: CALKGSSGGPAGNASASA
B26: HC863 (peptide)
chain: CAAKLVALGIAGNASASA
B27: FS-3215 (peptide)
chain: CAVFKRDAHGAGNASASA
B28: FS-595 (peptide)
chain: CAHLVPVLRGAGNASASA
B29: FS-390 (peptide)
chain: CAYLHRVGRGAGNASASA
B30: FS-1578 (peptide)
chain: CAVFQRKRRGAGNASASA
B31: FS-1523 (peptide)
chain: CAFSSRWGRGAGNASASA
B32: FS-634 (peptide)
chain: CAYLNRKRRGAGNASASA
B33: FS-1454 (peptide)
chain: CAFPMRGRRGAGNASASA
B34: HC904 (peptide)
chain: CARRGRTGRGAGNASASA
B35: FS-541 (peptide)
chain: CAIKSRFGRGAGNASASA
B36: FS-1534 (peptide)
chain: CAICSRAARGAGNASASA

Biological target: furin, P09958
Assay: furin cleavage Z-score vs untreated control; higher = more cleavage, active = 3.5 or more, inactive = 1 or less, 8 variable residues between constant flanks
In short: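 Purified furin digested bead-held 8-mer peptide–cDNA fusions at 1:10 enzyme:substrate in 0.01 ml of 50 mM HEPES pH 7.5 with CaCl2 and NaCl for 7.5, 15 or 30 min. The cleavage Z-score compares sequencing counts of released DNA with furin-free reactions on a log scale, with lowess adjustment and median absolute deviation scaling.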

furin, P09958, sequence (P09958 whole entry): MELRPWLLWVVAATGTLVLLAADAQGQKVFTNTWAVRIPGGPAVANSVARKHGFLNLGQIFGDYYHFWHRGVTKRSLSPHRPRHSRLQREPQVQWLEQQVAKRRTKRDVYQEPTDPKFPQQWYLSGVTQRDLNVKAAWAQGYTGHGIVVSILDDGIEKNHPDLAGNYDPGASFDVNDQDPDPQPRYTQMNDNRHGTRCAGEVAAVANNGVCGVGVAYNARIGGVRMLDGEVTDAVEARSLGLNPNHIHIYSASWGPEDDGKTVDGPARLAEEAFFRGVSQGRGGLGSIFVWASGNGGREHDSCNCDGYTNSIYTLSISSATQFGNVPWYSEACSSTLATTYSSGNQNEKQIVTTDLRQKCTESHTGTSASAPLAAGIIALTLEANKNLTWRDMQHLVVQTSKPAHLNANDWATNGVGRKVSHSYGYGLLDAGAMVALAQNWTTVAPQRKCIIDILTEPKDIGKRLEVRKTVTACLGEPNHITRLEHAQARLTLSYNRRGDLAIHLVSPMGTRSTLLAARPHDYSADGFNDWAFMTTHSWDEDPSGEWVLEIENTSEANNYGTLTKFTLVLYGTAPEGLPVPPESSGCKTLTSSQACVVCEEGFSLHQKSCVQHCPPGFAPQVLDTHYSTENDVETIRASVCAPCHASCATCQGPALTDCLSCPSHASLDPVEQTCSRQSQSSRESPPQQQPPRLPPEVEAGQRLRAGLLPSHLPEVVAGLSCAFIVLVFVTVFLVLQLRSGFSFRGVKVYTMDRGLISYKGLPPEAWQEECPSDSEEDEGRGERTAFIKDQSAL

| Sequence | furin cleavage Z-score (7.5 min) | furin cleavage Z-score (15 min) | furin cleavage Z-score (30 min) |
| --- | --- | --- | --- |
| B1 | -0.28 (inactive) | -0.316 (inactive) | -0.657 (inactive) |
| B2 | 0.147 (inactive) | 1.34 | 1.67 |
| B3 | -0.22 (inactive) | -0.957 (inactive) | -0.643 (inactive) |
| B4 | -1.44 (inactive) | -0.138 (inactive) | -1.42 (inactive) |
| B5 | 8.63 (active) | 7.91 (active) | 6.71 (active) |
| B6 | 4.59 (active) | 5.95 (active) | 5.68 (active) |
| B7 | -0.809 (inactive) | 0.744 (inactive) | 0.327 (inactive) |
| B8 | -0.33 (inactive) | 1.11 | 0.57 (inactive) |
| B9 | 5.21 (active) | 3.72 (active) | 3.69 (active) |
| B10 | 9.75 (active) | 10.1 (active) | 8.23 (active) |
| B11 | -0.244 (inactive) | -0.0853 (inactive) | -0.758 (inactive) |
| B12 | -0.409 (inactive) | 1.35 | 0.148 (inactive) |
| B13 | 0.195 (inactive) | -0.703 (inactive) | -1.47 (inactive) |
| B14 | -0.764 (inactive) | -0.112 (inactive) | 0.0537 (inactive) |
| B15 | -3.12 (inactive) | -1.42 (inactive) | -1.58 (inactive) |
| B16 | 6.03 (active) | 4.67 (active) | 4.95 (active) |
| B17 | 8.91 (active) | 10.4 (active) | 7.34 (active) |
| B18 | 12.7 (active) | 13.3 (active) | 9.9 (active) |

| Sequence | furin cleavage Z-score (7.5 min) | furin cleavage Z-score (15 min) | furin cleavage Z-score (30 min) |
| --- | --- | --- | --- |
| B19 | -0.162 (inactive) | 0.495 (inactive) | -1.51 (inactive) |
| B20 | 7.65 (active) | 7.42 (active) | 7.31 (active) |
| B21 | 0.497 (inactive) | 0.166 (inactive) | 1.11 |
| B22 | 0.634 (inactive) | 0.79 (inactive) | -1.28 (inactive) |
| B23 | 0.524 (inactive) | 0.481 (inactive) | -0.0828 (inactive) |
| B24 | 2.23 | -1.13 (inactive) | 0.314 (inactive) |
| B25 | -0.0654 (inactive) | -1.8 (inactive) | -2.14 (inactive) |
| B26 | 0.999 (inactive) | -2.69 (inactive) | 0.907 (inactive) |
| B27 | -0.773 (inactive) | -0.315 (inactive) | 1.52 |
| B28 | 0.989 (inactive) | -0.535 (inactive) | -1.61 (inactive) |
| B29 | 3.96 (active) | 5.69 (active) | 4.8 (active) |
| B30 | 12.4 (active) | 12.7 (active) | 9.42 (active) |
| B31 | -2.35 (inactive) | 0.914 (inactive) | -0.211 (inactive) |
| B32 | 9.69 (active) | 11.9 (active) | 7.89 (active) |
| B33 | -0.221 (inactive) | -0.337 (inactive) | 0.17 (inactive) |
| B34 | -0.725 (inactive) | -0.224 (inactive) | -0.511 (inactive) |
| B35 | 4.29 (active) | 4.38 (active) | 4.05 (active) |
| B36 | -0.759 (inactive) | 0.0398 (inactive) | -0.381 (inactive) |
